Screening results from PubChem.
A selection: hits, their analogues and other compounds. The true share with any hit is near 1.6%.
KCNQ2 block: inhibitors of rat KCNQ2 potassium channel; O88943; AID 2156; CHO-K1 KCNQ2, FluxOR thallium flux, 20 min; stronger effect = lower value; B-score at 10 µM; hit rate 1.1% among 310,000;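 active = fluorescence ratio B-score at most minus 3 library SDs, with starting brightness B-score within 2 library SDs, cut at about -5.5 in these data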
Target sequence (O88943 whole entry, looked up): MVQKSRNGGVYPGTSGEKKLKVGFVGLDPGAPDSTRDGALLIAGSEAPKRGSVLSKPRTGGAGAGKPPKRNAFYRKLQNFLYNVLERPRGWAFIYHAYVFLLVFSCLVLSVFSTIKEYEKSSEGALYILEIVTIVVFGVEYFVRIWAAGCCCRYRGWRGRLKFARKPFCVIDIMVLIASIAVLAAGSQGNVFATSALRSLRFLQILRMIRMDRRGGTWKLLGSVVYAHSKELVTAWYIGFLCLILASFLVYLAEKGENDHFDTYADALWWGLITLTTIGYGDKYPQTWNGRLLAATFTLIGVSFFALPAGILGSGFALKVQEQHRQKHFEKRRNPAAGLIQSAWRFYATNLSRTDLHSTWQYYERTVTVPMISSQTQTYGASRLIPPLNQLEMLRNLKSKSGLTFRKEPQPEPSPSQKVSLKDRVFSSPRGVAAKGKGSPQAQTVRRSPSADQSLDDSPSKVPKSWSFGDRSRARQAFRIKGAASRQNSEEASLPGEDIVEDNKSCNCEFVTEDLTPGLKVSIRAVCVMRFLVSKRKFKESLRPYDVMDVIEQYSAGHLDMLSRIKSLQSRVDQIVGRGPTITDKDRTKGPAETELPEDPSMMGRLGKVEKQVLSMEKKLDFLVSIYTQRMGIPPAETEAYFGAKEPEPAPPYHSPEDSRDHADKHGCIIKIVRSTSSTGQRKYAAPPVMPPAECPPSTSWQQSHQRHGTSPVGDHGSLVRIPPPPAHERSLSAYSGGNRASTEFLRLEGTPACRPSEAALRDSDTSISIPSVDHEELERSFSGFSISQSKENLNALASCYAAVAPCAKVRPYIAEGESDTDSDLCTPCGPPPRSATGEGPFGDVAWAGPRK
KCNQ2 pot: enhances the rat KCNQ2 potassium channel; O88943; CHO-K1 KCNQ2, FluxOR thallium flux fluorescence; stronger effect = higher value; B-score at 10 µM; hit rate 0.54% among 310,000;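 active = fluorescence ratio B-score at least 3 SD of library B-scores, with initial fluorescence B-score within 3 of them, cut at about 5.3 in these data; same plate scores as AID 2156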;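 note: B-score of peak minus minimum over baseline fluorescence ratio after K+ and Tl+ stimulus; positive B-score means potentiation of KCNQ2 with more thallium influx and brighter signal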
KCNQ2 inh conf: confirmation of rat KCNQ2 potassium channel inhibitors | hit rate 57% among 1,000 | shares compounds with KCNQ2 block | KCNQ2-expressing cells, thallium flux, inhibition; stronger effect = lower value | activity change, negative = inhibition, % at 10 µM;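 note: 0% = vehicle wells and values are ratio percent relative to vehicle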
KCNQ1 spec: selectivity of KCNQ2 inhibitors against human KCNQ1 | shares compounds with KCNQ2 block | KCNQ1-expressing cells, FluxOR thallium flux fluorescence; stronger effect = lower value | activity change, negative = inhibition, % at 10 µM | hit rate 15% among 1,000 | AID 493026;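 active = activity change at least 3 SD of negative controls below their mean in both duplicate wells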;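 note: CHO cells stably transfected with KCNQ1 and depolarized by potassium stimulus; peak minus minimum fluorescence over baseline after thallium addition; 0% = vehicle negative control and -100% = blank without thallium stimulus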
CHO Tl ctr: activity in parental CHO cells lacking KCNQ2; activity change, % at 10 µM; thallium flux counter-screen; stronger effect = lower value; hit rate 14% among 1,000; shares compounds with KCNQ2 block;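 note: 0% = vehicle negative controls with stimulus buffer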
KCNQ2 patch conf: blocks rat KCNQ2 current in automated patch clamp | hit rate 49% among 550 | shares compounds with KCNQ2 block | KCNQ2-expressing cells | calls only at 10 µM
Starred values were filed as active, the others as inactive; i = inactive; x = no result given; + = active, no number. Unless noted, the rule behind the calls is not given here.

SMILES	KCNQ2 block	KCNQ2 pot	KCNQ2 inh conf	KCNQ1 spec	CHO Tl ctr	others
Cc1ccc(C)c(-n2cc[nH]c2=S)c1	i	0.11	x	x	x
O=C1c2oc3ccc(Cl)cc3c(=O)c2C(c2cccc(Br)c2)N1CCO (stereo unspecified)	-11*	-11	i	i	i
COc1ccc(NC(=O)CN(C)C(=O)c2ccccc2CCc2ccccc2)cc1	i	x	x	x	x
Cc1ccc(C(=O)C(c2ccccc2)N2Cc3ccccc3C2=N)cc1 (stereo unspecified)	-8.6*	-8.6	-32%*	i	i	KCNQ2 patch conf=+
O=C(NCCS(=O)(=O)NC1CCCCC1)c1ccc2c(c1)OCO2	i	0.63	x	x	x
CCCn1c(N)c(N(CCOC)C(=O)c2cccc(S(=O)(=O)N3CCCc4ccccc43)c2)c(=O)[nH]c1=O	i	x	x	x	x
Cc1c(Cl)cccc1-n1c(SCC(=O)NCc2cccs2)nnc1-c1ccncc1	i	0.01	x	x	x
O=C1Nc2cc(C(F)(F)F)ccc2N2CCCCC12 (stereo unspecified)	i	0.04	x	x	x
Cc1ccc(NC(=S)NNC(=O)C2CC2c2ccc(C)cc2)cc1 (stereo unspecified)	i	x	x	x	x
CC(C)C(c1nnnn1Cc1ccccc1)N(Cc1ccco1)Cc1cccs1 (stereo unspecified)	-9*	-9	-44%*	-45%*	-41%*	KCNQ2 patch conf=i
Cc1ccc(-c2cc(C(=O)NCc3cnn(C)c3C)c3cc(Br)ccc3n2)cc1	-9.2*	-9.2	-34%*	i	i	KCNQ2 patch conf=+
COc1ccc(C[C@H]2CN3C(=NC[C@@H]3Cc3ccc(O)cc3)N2CCNC(=O)c2ccc(C)c(Br)c2)cc1	i	x	x	x	x
COc1ccc(CCNCC(O)Cn2c3ccccc3c3ccccc32)cc1OC (stereo unspecified)	-7*	-7	-24%*	i	i	KCNQ2 patch conf=i
COc1cc(OC)cc(C(=O)Nn2cc(C(=O)Nc3ccccc3F)c3ccccc3c2=O)c1	-7.1*	-7.1	i	i	i
CCOc1ccc(-c2cc(C(=O)NCCCN3CCCC3)c3ccccc3n2)cc1	i	x	x	x	x
O=C(Cc1nc2ccccc2[nH]1)c1ccc(Cl)cc1	i	x	x	x	x
N=c1c(S(=O)(=O)c2ccc(Br)cc2)cc2c(=O)n3ccccc3nc2n1C1CCCCC1	i	x	x	x	x
COc1ccccc1CNC(=O)COc1ccccc1C	i	x	x	x	x
COc1ccc(C(=O)CCN2CCc3cc(OC)c(OC)cc3C2)cc1	-9.6*	-9.6	-32%*	i	i	KCNQ2 patch conf=i
COc1cccc(NC(=O)c2ccc(NC(=O)C(C)(C)C)cc2)c1	i	1.2	x	x	x
Cc1ccc(/C=C2/C(=O)ON=C2c2ccccc2)o1	-9*	-9	-24%*	i	i	KCNQ2 patch conf=i
CCn1cc(S(=O)(=O)NCCc2ccc(F)cc2)cn1	i	x	x	x	x
Cc1nn(C)c(C(=O)Sc2ccccc2)c1[N+](=O)[O-]	-7.9*	-7.9	-33%*	i	i	KCNQ2 patch conf=i
COc1ccc(CN(C)C(=O)c2cccc(NS(=O)(=O)c3ccccc3)c2)cc1F	i	0.66	x	x	x
O=S(=O)(NCc1ccc(F)cc1)c1ccc(-n2cnnn2)cc1	i	x	x	x	x
SMILES	KCNQ2 block	KCNQ2 pot	KCNQ2 inh conf	KCNQ1 spec	CHO Tl ctr	others
COC(=O)c1c(NC(=O)COC(=O)CC(NC(C)=O)c2ccccc2)sc(C)c1C (stereo unspecified)	i	x	x	x	x
COc1ccccc1N1CCN(C2CCCN(C(=O)c3ccnc4ccc(C)cc34)C2)CC1 (stereo unspecified)	i	x	x	x	x
Cc1ccc(-c2cc(C(=O)N3CCCCC3)c3ccccc3n2)cc1C	-9.3*	-9.3	-36%*	i	i	KCNQ2 patch conf=+
COc1cc([N+](=O)[O-])cc(/C=N/NC(=O)C(C)Nc2cccc3ccccc23)c1O (stereo unspecified)	i	0.91	x	x	x
Cc1nn(C(C)C(=O)N2CCCCC2)c(=O)c2c1sc1ccccc12 (stereo unspecified)	-8.9*	-8.9	-30%*	i	i	KCNQ2 patch conf=+
CC(Oc1ccc(Cl)cc1Cl)C(=O)N/N=C1\CCCc2ccccc21 (stereo unspecified)	-6.7*	-6.7	-32%*	i	i	KCNQ2 patch conf=+
O=C(COc1ccccc1)Nc1nnc(-c2ccc3c(c2)CCCC3)o1	i	x	x	x	x
CCn1c(COc2cccc(OC)c2)nnc1SCC(=O)Nc1cc(OC)ccc1OC	i	x	x	x	x
Cc1csc2nc(CNC(=O)C3CCCCC3)cn12	-8.8*	-8.8	i	i	i
Cc1cc(Cl)ccc1OCC(=O)N1CCCN(C(=O)COc2ccc(Cl)cc2C)CC1	i	x	x	x	x
Cc1ccc(OC(=O)C(C)c2cccc(C(=O)c3ccccc3)c2)cc1 (stereo unspecified)	i	x	x	x	x
O=C(Cc1sc(Nc2ccccc2)nc1-c1ccccc1)NCc1ccccc1	-7.1*	-7.1	i	i	i
CCOC(=O)C(CSCC(=O)c1ccc(Cl)cc1Cl)NC(=O)OC(C)(C)C (stereo unspecified)	-7.7*	-7.7	-28%*	i	i	KCNQ2 patch conf=+
CCOC(=O)C1(CCOc2ccccc2)CCN(Cc2ccc(O)cc2)CC1	i	1.6	x	x	x
CCOC(=O)c1ccc(NC(=O)COc2ccc(CNCCO)cc2OCC)cc1	i	0.04	x	x	x
CC(C)CN(C)Cc1c(C(=O)N2CCc3ccccc3C2)nc2ccc(Cl)cn12	-8.7*	-8.7	-32%*	-38%*	-25%*	KCNQ2 patch conf=+
CC(C)(C)n1nnnc1C(c1ccccn1)N(Cc1ccccc1)Cc1ccc(Cl)cc1 (stereo unspecified)	-7.7*	-7.7	-28%*	i	i	KCNQ2 patch conf=i
COc1ccc(NC(=O)c2c(-c3ccccc3)noc2C)c(OC)c1	i	x	x	x	x
CCOC(=O)N1CCC(N(CCOC)C(=O)Nc2ccc(Cl)c(Cl)c2)CC1	-9.4*	-9.4	-25%*	i	i
COc1ccc(C(=O)NCC(c2ccco2)N2CCc3ccccc32)c(OC)c1 (stereo unspecified)	-8*	-8	-31%*	i	i	KCNQ2 patch conf=+
CCN(CC)CCC(=O)c1ccc(F)cc1	-9*	-9	-36%*	i	i	KCNQ2 patch conf=i
CC(NC1CCCC1)c1ccccc1 (stereo unspecified)	i	0.98	x	x	x
Cc1cc(Cl)c2oc(C(=O)N3CCN(c4cccc(C)n4)CC3)c(C)c2c1	i	x	x	x	x
COc1ccc(CC(=O)NCc2nnc(SCCOc3ccccc3)n2C)cc1	i	x	x	x	x
O=C(COC(=O)CCc1ccccc1)NC(c1ccccc1)c1ccccc1	i	x	x	x	x
SMILES	KCNQ2 block	KCNQ2 pot	KCNQ2 inh conf	KCNQ1 spec	CHO Tl ctr	others
N#CC(c1ccc(F)cc1)c1ccc(C(=O)c2ccc(F)cc2)cc1 (stereo unspecified)	i	x	x	x	x
Cc1ccc(C(=O)C(C)OC(=O)Cn2c(C)csc2=O)cc1 (stereo unspecified)	i	x	x	x	x
Clc1cccc(Cl)c1Cn1cnc2c(NCc3ccco3)ncnc21	i	0.45	x	x	x
CSc1ccc(-c2sc(Nc3ccccc3)n[n+]2-c2ccccc2)cc1	i	x	x	x	x
COc1ccc(C(CC(=O)c2ccc(C)cc2)Nc2ccc([N+](=O)[O-])cc2)cc1 (stereo unspecified)	-6.9*	-6.9	-42%*	-33%*	-26%*	KCNQ2 patch conf=i
CCCc1cc(=O)[nH]c(Nc2ccc(Cl)cc2)n1	i	x	x	x	x
